We go through 94 molecules from PubChem BioAssay AID430 (Sanford-Burnham Center for Chemical Genomics, 2006).

The campaign covered roughly 63,000 compounds. About 1,100 (1.7%) were called active. The sample holds actives, similar compounds and a random draw of the others, so the mix is not that of the screen. Entries with a potency or affinity are not part of this list. Values without a mark were called inactive. Rule as the data show it: active = cytotoxicity above about 50%; inactive = the rest.

A short description of the assay: cytotoxicity in HPDE-C7 cells, cell-based, fluorescence, HTS (AID 430).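 Also: cells exposed to compound for 48 hours before viability readout; 0% = vehicle and 100% = reference cytotoxic drug.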 The conditions noted are these: HPDE-C7 pancreatic duct cells viability, at 10 µM, hits give high values.
On to `Cc1ccc2c(c1)N(C(=O)CSc1nncn1C)C(C)(C)c1ssc(=S)c1-2`, for which the cytotoxicity is 14.3%.
For `CCOC(=O)c1c(C)c(C(=O)Nc2ccc3c(c2)OCCO3)c(C)n1CC`, the cytotoxicity was 17.2%.
The result for `COc1cccc(N2CCN(Cc3nc4ccccc4c(=O)[nH]3)CC2)c1` reads -2.6%; that for `Cc1cccc(N2CCN(C(=O)c3ccc(Cl)c(S(=O)(=O)NCc4ccco4)c3)CC2)c1C`, 65.8% (active); that for `Cc1cc2n(n1)C(c1ccccc1Cl)Nc1ccccc1-2` (centres undefined), 9.5%.
Turning to `Cc1nn(-c2ccccc2)c2c1C(c1ccco1)C(C#N)=C(N)O2` (centres undefined), the cytotoxicity was 11.5%.
Turning to `CCCCNC(=O)c1sc(=S)n2c1[nH]c(=O)c1ccccc12`, the cytotoxicity was 70.3% (active).
For the molecule `Cc1cc(NC(=O)c2cc3n(n2)C(C(F)(F)F)CC(c2ccc(Cl)c(Cl)c2)N3)no1` (centres undefined), the cytotoxicity was 2.8%.
On to `CCOc1ccc(S(=O)(=O)Nc2cc(Cl)ccc2O)cc1`, for which the cytotoxicity was 67.2% (active).
Turning to `O=C1C(=C2CCCCC2)SC(=S)N1Cc1ccco1`, the cytotoxicity was 60.9% (active).
For `CCOC(=O)C1C(=O)CC(C)(O)C(C(=O)OCC)C1c1ccccc1OC` (centres undefined), the cytotoxicity was -17.4%.
The result for `COc1cc(C(=O)N2CCN(c3ccc(C)cc3C)CC2)cc(OC)c1OC` reads 53.4% (active); that for `COc1ccc(C2(CCN)CC(C)N(C)CC2C)cc1` (centres undefined), -5.8%; that for `O=S(=O)(c1ccc(S(=O)(=O)N2CCCC2)cc1)N1CCCCCC1`, -7.3%.
Take `COCCOC(=O)c1[nH]c2c(c1C)C(=O)CC(c1ccc(F)cc1)C2` (centres undefined): the cytotoxicity was 4.9%.
The same measure for `CC(O)C(=O)NCCOCCOCCNC(=O)C(C)O` (centres undefined): -5.5%; for `Cc1cc(NC(=O)c2ccccc2-c2ccccc2C(=O)O)no1`: 5.8%; for `CC1(C)COCN1S(=O)(=O)c1ccc(C(=O)Nc2nnc(-c3ccc(Cl)s3)o2)cc1`: 95.1% (active).
As to `O=C(Cn1cc2c(n1)CCCC2)NC1CCCCCC1`, the cytotoxicity is -9.2%.
The result for `O=C(CC(SCCO)c1ccc(F)cc1)c1ccco1` (centres undefined) reads 3.7%; that for `CC1(C)OC(=O)N(c2ccccn2)C1(C)O` (centres undefined), 2.3%.
For the molecule `Cc1nc2cc(C(=O)OCC(=O)N(CC(C)C)C3CCS(=O)(=O)C3)ccc2n1-c1ccccc1` (centres undefined), the cytotoxicity is -10.3%.
For `Nc1nonc1C(=O)NCCNC(=O)c1ccccc1F`, the cytotoxicity is -4.8%.
For `Cc1cccn2c(=O)c3cc(C(=O)NCCN4CCOCC4)c(=N)n(CCc4ccccc4)c3nc12`, the cytotoxicity is 4.4%.
As for `Cc1nnc2sc(-c3cc4ccccc4o3)nn12`, the cytotoxicity is 5.6%.
Turning to `CCOc1ccccc1C1CC(=O)Nc2cc3c(cc21)OCCO3` (centres undefined), the cytotoxicity is 51.1% (active).
As for `Fc1ccc2[nH]c3c(N4CCN(Cc5ccc6c(c5)OCO6)CC4)ncnc3c2c1`, the cytotoxicity is 89.3% (active).
The same measure for `COc1cc([C@@H]2c3cc4c(cc3[C@H](O)[C@H]3COC(=O)[C@H]23)OCO4)cc(OC)c1OC`: 67.2% (active); for `Cc1ccc(-c2csc3nnc(SCC(=O)N4CCN(Cc5ccccc5)CC4)n23)cc1`: 4.7%; for `Cn1c(=O)[nH]c(=O)c2c1nc(N1CCN(c3cccc(Cl)c3)CC1)n2CCCc1ccccc1`: 5.2%.
The result for `Cc1nc(SCC(=O)NCc2ccco2)c2c3c(sc2n1)CCCC3` reads -4.3%.
Regarding `O=C(Nc1ccncc1)C1CCCN(S(=O)(=O)c2cccc3cccnc23)C1` (centres undefined), the cytotoxicity is 53.3% (active).
With `O=C1CC(O)(C(F)F)Oc2ccc3ccccc3c21` (centres undefined), the cytotoxicity is -12.2%.
Regarding `O=C(CSc1nnc(-c2c[nH]c3ccccc23)o1)N(Cc1ccccc1)c1ccc(F)cc1`, the cytotoxicity is 53.6% (active).
For `CCN(CC)S(=O)(=O)c1ccc(Cl)c(C(=O)Nc2nncs2)c1`, the cytotoxicity was 2.1%.
As to `O=C(c1cc(S(=O)(=O)N2CCOCC2)ccc1F)N1CCN(Cc2ccccc2)CC1`, the cytotoxicity was -2.7%.
As for `CS(=O)(=O)Nc1cccc2cccnc12`, the cytotoxicity is 6.6%.
For `O=C(Oc1ccc2ccccc2c1)c1ccco1`, the cytotoxicity was 5%.
In the case of `O=C(O)c1cccc(Cn2cc(Br)cn2)c1`, the cytotoxicity is -12.3%.
Take `O=C(Oc1c(Cl)cc(Cl)c2cccnc12)N1CCOCC1`: the cytotoxicity is 3.3%.
On to `CCN(Cc1ccccc1)S(=O)(=O)c1ccc(C(=O)Nc2nnc(C3CC3)o2)cc1`, for which the cytotoxicity was 4.1%.
As to `Cc1ccc(C(=O)Nc2nc3ccccc3n2CCN2CCCC2)cc1`, the cytotoxicity is 1.6%.
Turning to `C=CCSC1=C(C#N)C(c2ccccc2Cl)CC(=O)N1` (centres undefined), the cytotoxicity is -33.8%.
Consider `O=C(CCNS(=O)(=O)c1cccc2nsnc12)N1CC(=O)N(CCc2ccccc2)C(=O)C1`, for which the cytotoxicity was -14.8%.
Regarding `Cc1cc(-c2ccccc2)c(C#N)c(N)n1`, the cytotoxicity is -14.3%.
Turning to `N#CCCn1c(-c2nonc2NC(=O)c2ccccc2Cl)nc2ccccc21`, the cytotoxicity was 41.9%.
In the case of `CCCC(c1nnnn1C(C)(C)CC)N(Cc1ccco1)Cc1cc2ccc(OC)cc2[nH]c1=O` (centres undefined), the cytotoxicity is 72.9% (active).
The same measure for `COC(=O)c1c(C)oc(C)c(C(=O)OC)c1=O`: 1.7%; for `COc1ccc(C(=O)N2CCN(c3ccc(C)cc3C)CC2)cc1OC`: -9.6%.
The result for `Cc1ccc2oc3c(c(=O)c2c1)C(c1ccc(F)cc1)N(CCCN1CCOCC1)C3=O` (centres undefined) reads -11.5%.
On to `CCN(CC)c1ccc(NC(=O)CN2CCN(CC(=O)Nc3ccc(F)cc3)CC2)cc1`, for which the cytotoxicity was 4.2%.
The result for `O=C(NC1CCCC1)C1CC(=O)N(C2CCCCCCC2)C1` (centres undefined) reads -18%; that for `CCOC(=O)c1sc2nc(NC(=O)C(C)(C)C)sc2c1C`, 1.8%.
As for `Cc1ccc(S(=O)(=O)C(C#N)c2nc3ccccc3nc2N2CC(C)OC(C)C2)cc1C` (centres undefined), the cytotoxicity was 50% (active).
Turning to `CN1C(=O)C(O)(CC(=O)c2cccc(-n3cccc3)c2)c2ccccc21` (centres undefined), the cytotoxicity was -0.5%.
With `Cc1nc(NCc2ccco2)c(C#N)c2c1COC(C)(C)C2`, the cytotoxicity was -17.6%.
Turning to `CCOC(=O)C1=C(N)N(c2ccccc2Oc2ccccc2)C(=O)C1`, the cytotoxicity is 3.7%.
For `CN(C)C(=O)COn1c(SCC(=O)N(C)C)nc2ccccc2c1=O`, the cytotoxicity is -6.6%.
Regarding `Cc1cc(C)n(-c2nncc(-c3ccccc3)n2)n1`, the cytotoxicity is 0.6%.
The result for `Cc1ccc(/C=c2\sc3nc(-c4ccccc4Br)nn3c2=O)o1` reads 2.6%.
Take `CN(C)c1ccc(-c2nn3c(-c4ccccc4Cl)nnc3s2)cc1`: the cytotoxicity is 63.8% (active).
The same measure for `COc1ccc(-c2nnc(NC(=O)c3ccc(S(=O)(=O)N4CCc5ccccc5C4)cc3)o2)cc1`: 40.7%; for `CCOc1ccccc1NC(=O)CN(c1nccs1)S(=O)(=O)c1ccc(N)cc1`: -20.7%; for `COc1ccc(S(=O)(=O)Nc2cc(C)ccc2OC)cc1C`: 1.8%.
As to `O=S(=O)(c1ccc2ccccc2c1)N(CC(O)CN1CCOCC1)c1ccccc1` (centres undefined), the cytotoxicity is -8%.
The same measure for `O=C1N=c2ccccc2=C1c1sc(=S)n(CC2CCCO2)c1O` (centres undefined): -0.5%.
For the molecule `Cc1ccc(S(=O)(=O)N(CCC#N)CCN2CCCC2)cc1`, the cytotoxicity was -4.9%.
Consider `CCCc1cc(=O)oc2cc(C)cc(OC(=O)c3ccco3)c12`, for which the cytotoxicity is 11.7%.
Take `O=C(c1cc(-c2ccco2)on1)N1CCN(c2ccccc2)CC1`: the cytotoxicity was 13.6%.
On to `CC(=NCc1ccccc1)C1=C(O)COC1=O`, for which the cytotoxicity is 2.9%.
The same measure for `Cc1c(NC(=O)c2ccc(=O)oc2)c(=O)n(-c2ccccc2)n1C`: -6.7%.
Consider `c1ccc(Cn2nnnc2CN2CCN(Cc3ccc4c(c3)OCO4)CC2)cc1`, for which the cytotoxicity was -5.8%.
With `O=C(O)CCc1ccc(-c2cccs2)n1CC1CCCO1` (centres undefined), the cytotoxicity is -6.9%.
The result for `Cc1ccc(NC(=O)C2CCCN2S(=O)(=O)c2ccc(F)cc2)c(C)c1` (centres undefined) reads -6.1%; that for `Cc1sc2nc3n(c(=O)c2c1C)CCCS3`, 3.5%; that for `CC(C)C[C@H](N)c1nnc(S(=O)(=O)Cc2cccc(F)c2)o1`, 19%.
Turning to `COc1cccc(-c2nnc(NC(=O)c3ccccc3Br)o2)c1`, the cytotoxicity was 22.6%.
As to `CCOc1ccc(S(=O)(=O)Nc2cccnc2)cc1`, the cytotoxicity is -3.5%.
With `COc1ccc(C2C3=C(CC(C)(C)CC3=O)Nc3n[nH]c(C)c32)cc1` (centres undefined), the cytotoxicity was -9.3%.
The result for `CCc1nc2ccccc2c(C(=O)OCC(=O)NCCCN2CCCC2=O)c1C` reads -4.2%; that for `COc1ccc(-c2ccc(NCCC3=CCCCC3)nn2)cc1OC`, 18.1%; that for `COC(=O)c1ccc(Cl)c(NS(=O)(=O)c2ccc3c(c2)OCCO3)c1`, 55.7% (active).
With `O=C(CN(Cc1ccco1)C(=O)CNS(=O)(=O)c1ccccc1)NCc1ccc(F)cc1`, the cytotoxicity is -1.3%.
On to `CCOC(=O)C1=C(CSc2nc(-c3ccncc3)ccc2C#N)OC(N)=C(C#N)C1c1cccnc1` (centres undefined), for which the cytotoxicity was 4%.
Regarding `CCN(CC)C(C(=O)Nc1ccc2c(c1)OCO2)c1ccccc1` (centres undefined), the cytotoxicity is 5%.
For the molecule `COCCn1c(=N)c(C(=O)NCCc2ccccc2)cc2c(=O)n3cccc(C)c3nc21`, the cytotoxicity was -51.7%.
For `COCc1nnc(NC(=O)c2ccc(S(=O)(=O)N3CCCCCC3)cc2)o1`, the cytotoxicity is 3.2%.
Take `COc1ccc(OC)c(Nc2nc(-c3sc(C)nc3C)cs2)c1`: the cytotoxicity is 7.9%.
On to `COc1ccc(CN2CN(C(C)C)CSC2=S)cc1`, for which the cytotoxicity is 50.5% (active).
For the molecule `Cc1cc(-c2nnc3sc(C4CCCCC4)nn23)n[nH]1`, the cytotoxicity was 4.3%.
Take `CCOC(=O)c1sc(NC(=O)c2cccc(S(=O)(=O)N3CCN(C)CC3)c2)cc1C`: the cytotoxicity is 51% (active).
With `COc1cccc(-c2cc(C(=O)N3CCCc4ccccc43)no2)c1`, the cytotoxicity was -19.5%.
The same measure for `Cc1nc2ccccc2c(=O)n1/N=C/c1c(O)ccc2oc3c(c12)CCCC3`: 63% (active); for `CCCCOC(=O)c1ccc(NC(=O)c2ccoc2C)cc1`: 3.4%.
